Screening data from PubChem BioAssay.
A selection: hits, their analogues and other compounds. The true share with any hit is near 2%.
Jurkat NFkB inh = lowers PMA/ionomycin-induced NF-kB signal in Jurkat cells; 330,000 compounds, 0.53% hits; PMA/ionomycin-induced NF-kB luciferase reporter, luminescence; inhibition, % at 4 µM; in the data active = inhibition above about 50%
GalR3 antagonist = blocks the human galanin receptor 3 | inhibition, % at 3 µM | 360,000 compounds, 0.44% hits | AID 651719 | HEK293 GalR3-CNG cAMP membrane potential fluorescence; galR3 body fused to GalR1 C-terminus | O60755;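 active = inhibition above the screen-wide average plus 3 SD, cut at about 13% in these data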;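 also: forskolin and galanin both at EC90 stimulate the cells; cAMP rise reported by CNG channel membrane potential dye signal; 0% = forskolin plus galanin with DMSO and 100% = forskolin alone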
Gli-Sufu block = blocks Gli-Sufu signaling in a luciferase reporter; 340,000 compounds, 0.74% hits; Sufu-KO-LIGHT fibroblasts, Gli luciferase reporter luminescence; inhibition, % at 5 µM;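 active = inhibition above about 55%, limit read from the data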;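 also: 0% = DMSO-treated cells and 100% = wells with medium but no cells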
697 NFkB inh = inhibitors of the PMA/ionomycin-induced NF-kB reporter in 697 B cells. 697 B-cell NF-kB luciferase reporter, 16 h. inhibition, % at 4 µM. 330,000 compounds, 0.33% hits; in the data active = inhibition above about 35%
COUP-TFII inh = inhibitors of human COUP-TFII (NR2F2). HEK293T NGFI-A luciferase reporter, luminescence. 370,000 compounds, 0.7% hits. P24468. inhibition, % at 8.6 µM;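 active = inhibition above a per-plate cutoff, mean inhibition of test wells between control levels plus 3 SD, cut at about 38% in these data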;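 also: cells cotransfected with COUP-TFII expression vector driving the NGFI-A reporter; 0% = median of COUP-TF2 test wells and 100% = reporter-only cells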
Target sequence (P24468 whole entry, looked up): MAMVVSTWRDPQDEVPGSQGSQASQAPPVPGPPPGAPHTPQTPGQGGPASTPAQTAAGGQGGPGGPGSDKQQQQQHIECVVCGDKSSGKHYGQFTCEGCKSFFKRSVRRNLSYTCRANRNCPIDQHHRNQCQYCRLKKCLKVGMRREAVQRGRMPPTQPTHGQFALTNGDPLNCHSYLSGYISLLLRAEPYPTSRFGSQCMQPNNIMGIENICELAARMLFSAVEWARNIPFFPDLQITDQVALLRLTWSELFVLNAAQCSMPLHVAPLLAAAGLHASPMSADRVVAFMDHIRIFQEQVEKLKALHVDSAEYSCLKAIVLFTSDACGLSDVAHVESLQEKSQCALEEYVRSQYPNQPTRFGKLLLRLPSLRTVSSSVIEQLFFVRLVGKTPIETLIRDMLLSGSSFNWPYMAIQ
GalR3 antag conf = GalR3 (human) antagonism, confirmation | shares compounds with GalR3 antagonist | HEK293 GalR3 CNG cAMP biosensor, membrane potential fluorescence; galR3 fused to GalR1 carboxy tail; challenged with forskolin and galanin at EC90 | inhibition, % at 3 µM | 1,600 compounds, 59% hits | AID 652245;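 active = inhibition above the primary screen's cutoff, the mean inhibition of all screened compounds plus 3 SD, cut at about 13% in these data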;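 also: 0% = forskolin plus galanin and 100% = forskolin alone with DMSO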
CNG parental = parental cell agonism counter-screen for GalR3 antagonists | shares compounds with GalR3 antagonist | HEK293-CNG parental cells, cAMP membrane potential fluorescence; normalised: DMSO wells 0%, forskolin wells 100% | activation, % at 3 µM | 1,600 compounds, 10% hits | AID 652268; in the data active = activation above about 1.3%
Starred values were filed as active, the others as inactive; / = not tested or not shown.

SMILES	Jurkat NFkB inh	GalR3 antagonist	Gli-Sufu block	697 NFkB inh	COUP-TFII inh	GalR3 antag conf	CNG parental
Cc1ccc(-c2nn3c(C)nnc3c3ccccc23)cc1S(=O)(=O)NC(C)c1ccccc1 (stereo not given)	-8	15*	-11	19	-29	23*	1
C[C@H]1[C@H](NC(=O)c2ccc(Cl)c(C(F)(F)F)c2)CC[C@@]23CCCN2C(=O)CCC[C@@H]13	/	/	/	/	20	/	/
c1ccc(-c2noc(-c3cccc4ccccc34)n2)cc1	-131	6	-6	-179	-24	/	/
COc1c(/C=C2\SC(=Nc3ccccc3Cl)NC2=O)cccc1[N+](=O)[O-]	8	51*	3	10	-3	65*	1
Cc1ccccc1C(=O)NC1CCCCN(Cc2cccc(C(F)(F)F)c2)C1=O (stereo not given)	/	/	/	/	3	/	/
O=C1N=c2ccccc2=C1c1sc(=S)n(-c2ccc(O)cc2)c1O	-12	13*	1	-3	-8	7	-2
O=c1[nH]cccc1-c1nc2ccccc2n1Cc1ccc(F)cc1	3	87*	4	5	-14	-3	-1
Cc1ccc(S(=O)(=O)N2CCCC2C(=O)N2CCN(c3ccccc3)CC2)cc1 (stereo not given)	/	/	/	/	10	/	/
CC(=O)OCCNc1cc(Sc2nc3ccccc3[nH]2)c2nonc2c1[N+](=O)[O-]	/	46*	-9	/	4	32*	0
CNC(=O)COC(=O)COc1ccc2c(C)cc(=O)oc2c1	5	-8	-7	-6	-3	/	/
OC(c1ccccc1)(c1ccccc1)C1CCN(CCCNc2cccc(Br)c2)CC1	/	/	/	/	-11	/	/
Cc1cc(Br)cn2c(Cc3ccccc3C(F)(F)F)c(-c3ccco3)nc12	/	18*	/	/	12	45*	1
O=C(CCn1nnc2ccccc21)N1CCN(c2ccc(F)cc2)CC1	/	/	/	/	-1	/	/
CCCCCNC(=O)c1ccc2c(=O)n(CC3CCCO3)c(=S)[nH]c2c1 (stereo not given)	-4	-4	9	24	9	/	/
Fc1cc2ncn(Cc3ccccc3)c2cc1F	-14	/	3	13	-21	2	0
N#C/C(=C\c1ccc(Cl)cc1)C(=O)NC1CC1	-7	-6	7	-13	11	/	/
S=C1NNC2(NN1)C1CC3CC(C1)CC2C3	-13	15*	0	4	-3	3	0
CCOC(=O)[C@]12CCCC3=C1N(CCC3)C(=O)[C@@H](CC(=O)N1CCN(C(=O)c3ccco3)CC1)C2	/	/	/	/	-7	/	/
NC(=O)c1cc([N+](=O)[O-])ccc1NCc1ccc(F)cc1	-4	-5	-7	-35	-1	/	/
COc1cc(C(=O)NC(=S)Nc2cccc(-c3cc4ccccc4oc3=O)c2)cc(OC)c1OC	11	-2	-30	-13	26	/	/
COc1cc(/C=N/NC(N)=O)ccc1OCC(=O)Nc1ccc(C)c(C)c1	1	24*	-5	14	-25	32*	-1
COc1ccc(C2=Nn3c(nnc3-c3ccccc3C(F)(F)F)SC2)cc1OC1CCOC1 (stereo not given)	-10	15*	12	-12	-15	17*	0
COc1ccc([C@H]2CC(=O)C=C(c3cc(Cl)ccc3C)C2)cc1	3	-6	-3	0	-17	/	/
CC1CN(C(=O)Nc2cccc(C(F)(F)F)c2)CC(C)O1 (stereo not given)	-4	/	3	17	-3	3	0
CCCCNC(=O)N(CC)c1c(N)n(Cc2ccccc2)c(=O)[nH]c1=O	-10	13*	2	0	-4	3	0
SMILES	Jurkat NFkB inh	GalR3 antagonist	Gli-Sufu block	697 NFkB inh	COUP-TFII inh	GalR3 antag conf	CNG parental
CC(=O)OCC1OC(n2c(S)c(C#N)c(-c3ccccc3)c(C#N)c2=O)C(OC(C)=O)C(OC(C)=O)C1OC(C)=O (stereo not given)	/	57*	6	/	-18	87*	1
CCN(CC)c1ccc(/C=N/NC(=S)NCc2ccccc2)c(O)c1	8	13*	19	-4	8	25*	-2
Cc1cc(-c2n[nH]c(=S)n2N=Cc2ccc(O)cc2)n[nH]1	/	/	/	/	0	/	/
C[C@H](O)[C@@H]1CN2CCc3ccc(-c4ccc5c(c4)OCO5)cc3[C@@H]2C[C@@H]1N(C)CC1CCCCC1	/	/	/	/	11	/	/
O=C(CCc1ccccc1)N[C@H]1[C@H](OCc2ccccc2)CCC[C@@]12C(=O)N(Cc1ccccc1)c1ccccc12	/	/	/	/	2	/	/
CC(O)CN(CC(C)O)c1ccc2c(c1)Cc1cc([N+](=O)[O-])ccc1-2 (stereo not given)	/	13*	-18	/	-11	27*	1.4*
CCOc1ccc(Br)cc1S(=O)(=O)N1CCC(C(N)=O)CC1	6	18*	-10	4	2	-2	0
CCN(CC)S(=O)(=O)c1cccc(NC(=O)/C=C/c2ccc([N+](=O)[O-])cc2)c1	-4	-12	-1	-41	17	/	/
CC1=NN(c2ccccc2)C(=O)/C1=C/C=C/c1ccccc1	20	2	-15	-90	4	/	/
Cc1ccccc1NC(=O)CNc1ccc(Cl)c(C(F)(F)F)c1	26	14*	5	-9	6	2	0
O=C(NCCc1ccc(F)cc1)c1cc([N+](=O)[O-])ccc1N1CCOCC1	6	-5	0	5	20	/	/
Cc1cc(NS(=O)(=O)c2ccc(NC(=O)CSc3nnc(SCc4ccc(Cl)cc4)s3)cc2)nc(C)n1	/	/	/	/	10	/	/
Cc1ccc(S(=O)(=O)N(C)CCCC(=O)Nc2ccc(F)cc2)cc1	16	0	4	6	1	/	/
Nc1ncnc2c1ncn2[C@@H]1O[C@H](C(=O)N[C@H]2c3ccccc3C[C@H]2O)[C@@H](O)[C@H]1O	/	20*	/	/	-18	31*	1.3*
O=S1(=O)c2ccc(Br)cc2OC[C@H](Cc2ccccc2)N1Cc1cn(Cc2ccc(F)cc2)nn1	/	/	/	/	-1	/	/
Cc1cnc(NC(=O)CCNC(=O)c2ccccc2Cl)s1	-21	-3	-18	2	-20	/	/
COc1ccc(S[C@]2(C(=O)N3CCOCC3)CC(=O)N(P(=O)(OC)OC)[C@@H]2c2ccc(OC)cc2)cc1	/	/	/	/	5	/	/
CN(C)CCNC(=O)c1cccc2nc3c(ccc4ccccc43)nc12	/	-6	34	/	-40	/	/
Cc1nc2ccccn2c1C(=O)/C=C/c1ccc(F)cc1	-61	3	-23	-111	-3	/	/
Cc1cc(NCCO)nc(-n2nc(C)cc2C)n1	11	13*	2	18	7	0	0
